Laboratory results reported in PubChem BioAssay AID828 (The Scripps Research Institute Molecular Screening Center, 2007).
Hit rate of the full screen: of about 140,000 compounds, about 550 (0.39%) were called active. Cut-off read from the data, not from the text of the source: active = inhibition above about 27%; inactive = the rest. The list comes from a sample in which actives are over-represented; it also holds similar structures and randomly drawn compounds.

Each compound was assayed against Galanin receptor type 2 (Homo sapiens) (UniProt O43603) (assay: blockers of human galanin receptor 2 – cell-based, primary screen (AID 828;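 note: cells stimulated with galanin 1-16 at roughly its EC80; 0% = agonist challenge control and 100% = basal control without agonist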)). Settings: GALR2-expressing cells, antagonist mode; at 4 µM; hits give high values.
Galanin receptor type 2 (Homo sapiens), sequence (O43603 whole entry, looked up): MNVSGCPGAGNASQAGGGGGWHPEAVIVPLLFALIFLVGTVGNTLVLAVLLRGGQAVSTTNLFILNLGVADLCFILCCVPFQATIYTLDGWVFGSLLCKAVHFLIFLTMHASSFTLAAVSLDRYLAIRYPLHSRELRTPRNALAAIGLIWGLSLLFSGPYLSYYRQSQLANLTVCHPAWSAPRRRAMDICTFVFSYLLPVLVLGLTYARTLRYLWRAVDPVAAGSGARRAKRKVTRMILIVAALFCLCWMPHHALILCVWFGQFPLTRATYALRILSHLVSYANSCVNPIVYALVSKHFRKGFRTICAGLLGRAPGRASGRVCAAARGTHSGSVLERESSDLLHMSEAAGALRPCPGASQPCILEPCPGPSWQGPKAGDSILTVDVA

inhibition, active:
FC(F)(F)c1cnc(Oc2ccccc2-c2nnc(-c3ccc(Cl)cc3)o2)c(Cl)c1 99.8%, O=C(CNC(=O)OCc1ccccc1)Oc1cc2oc(=O)cc(-c3ccccc3)c2cc1Cl 31.1%, Fc1ccc2[nH]c3c(N4CCN(Cc5ccc6c(c5)OCO6)CC4)ncnc3c2c1 44.8%, CC(C)OCCCNc1ncnc2c1[nH]c1ccc(F)cc12 35.1%, COc1ccc(C)cc1NC(=O)c1[nH]c(C)c(C(C)=O)c1C 27.2%, COc1ccc(NC(=O)/C(Cl)=C(/Cl)S(=O)Cc2ccc(C)cc2)cn1 (centres undefined) 105%, Cc1cc(-c2n[nH]c(=S)n2/N=C/C(Br)=C/c2ccccc2)n[nH]1 34.7%, O=C(NC(Nc1nc2ccc([N+](=O)[O-])cc2s1)(C(F)(F)F)C(F)(F)F)c1ccccc1 88.7%, COc1ccccc1N1N=C(c2cccs2)CC1c1ccccc1 (centres undefined) 32.5%, CC[C@H]1CN2CCc3cc(OC)c(OC)cc3[C@@H]2C[C@@H]1C[C@H]1NCCc2cc(OC)c(OC)cc21 95%

inhibition, inactive:
CN(c1ccccc1)S(=O)(=O)c1cccc(NC(=O)Cc2c(F)cccc2Cl)c1 6.13%, COC(C(=O)Nc1ccc(S(=O)(=O)Nc2ccc(C)c(C)c2)cc1)c1ccccc1 (centres undefined) 0.51%, CCN1CN(Cc2ccccc2)CNC1=S 3.98%, COc1ccccc1-c1nnc(NC(=O)c2cccc(N3C(=O)CCC3=O)c2)o1 -8.68%, CCOC(=O)NC(=O)CSc1nnc(SCCC(=O)O)s1 -4.2%, O=C(/C=C/c1ccccc1)Nc1nnc(SCC(=O)c2ccc3ccccc3c2)s1 -9.23%, Cc1cc(C(=O)COc2ccccc2[N+](=O)[O-])c(C)n1-c1cccc(S(=O)(=O)N2CCOCC2)c1 -3.23%, Cc1ccc2nc(-c3cccnc3)c(NC3CCCC3)n2c1 21.2%, CCOC(=O)c1cc2c(=O)n3ccccc3nc2n(CC(C)C)c1=NC(=O)c1c(-c2c(F)cccc2Cl)noc1C -2.98%, NS(=O)(=O)c1ccc(NC(=O)COC(=O)C2(c3ccc(F)cc3)CCCC2)cc1 10.9%, COc1ccc(C2COC(=O)C2=N)c(NC(=O)c2ccccc2)c1 (centres undefined) -8.91%, CC(Sc1nc(-c2ccccc2)cc(C(F)(F)F)n1)C(=O)Nc1ccc2c(c1)OCO2 (centres undefined) 0.9%, Cc1nc2ccccc2nc(C)c1=NOCc1ccc(Cl)cc1Cl 10.4%, Cc1cc(Oc2ccc(Cl)cc2)nc(SCC(=O)c2ccccc2)n1 -1.42%, O=C(CC1SC(=Nc2ccccc2)N(Cc2ccccn2)C1=O)Nc1cccc(Cl)c1 (centres undefined) -2.96%, O=c1c2c(ncn1Cc1ccccc1)nc1n2CCC1 11.2%, CCCc1cc(=O)oc2c(C)c(O)c(CN3CCCCC3)cc12 -0.41%, O=C1Nc2ccccc2C12Nc1ccccc1S2 (centres undefined) 6.08%, O=C(Nc1ccc(Cl)cc1)c1ccsn1 12.1%, Cc1ccc(/C(N)=N/OC(=O)COc2ccc(Cl)c(C)c2)cc1 7.55%, Cc1ccc(C(=O)N2CC(=O)Nc3ccccc32)o1 -5.68%, O=C(Nn1c(-c2ccccc2)nc2ccccc2c1=O)c1ccc([N+](=O)[O-])cc1 -0.78%, Clc1ccc(-c2nnc(SCc3nc4ccccc4s3)o2)cc1 12%, Cc1cc(C)cc(OCC(=O)Nc2nc3ccc([N+](=O)[O-])cc3s2)c1 7.65%, COc1ccc(-c2nn(C)c(=O)c3ccccc23)cc1NC(=O)COc1ccccc1 2.22%, COc1ccc([N+](=O)[O-])cc1NC(=O)c1ccc(N(Cc2ccccc2C)S(C)(=O)=O)cc1 10.8%, CCC(CC)c1nnc(NC(=O)/C=C/c2ccco2)s1 8.13%, CN(C)c1ccc(-n2cccc2/C=N/n2cnnc2)cc1 0.57%, Cc1nn(Cc2ccc(Cl)cc2)c(Cl)c1/C=N/NC(=O)c1cccnc1 10.9%, O=C(CC1NCCNC1=O)Nc1cc(Cl)cc(Cl)c1 (centres undefined) -4.41%, COc1ccc(C)cc1S(=O)(=O)N(CC(=O)Nc1cccc([N+](=O)[O-])c1)c1ccc(C)cc1 -2.05%, O=C(NCCc1ccccc1)C1CCN(S(=O)(=O)c2ccc(Br)s2)CC1 -2.64%, O=C(Oc1cccc(N2C(=O)C3C4c5ccccc5C(c5ccccc54)C3C2=O)c1)c1ccco1 (centres undefined) 1.71%, CC(=O)Nc1ccc(NC(=O)C(C)OC(=O)c2ccccc2C(=O)c2ccc(Cl)c([N+](=O)[O-])c2)cc1 (centres undefined) 25.8%, Cc1ccc(NC(=O)CSCC(=O)NC2CCCCC2)cc1 4.82%, CCc1cccc(C)c1NC(=O)COC(=O)Cc1ccsc1 5.66%, CCCCCCCCCOC1OC(CO)C(O)C(O)C1NC(C)=O (centres undefined) -2.61%, CS(=O)(=O)N(CC(=O)Nc1ccc(Cl)c(Cl)c1)C1CCCCC1 -3.02%, O=C(CCc1[nH]c2ccccc2c1Sc1ccccc1)N(CCO)CCO -2.04%, CCCCc1ccc(NC(=S)N2CCCC(CO)C2)cc1 (centres undefined) -8.34%, Cc1cc(C)c[n+](-c2nc3ccccc3nc2[N-]S(=O)(=O)c2cccs2)c1 -5.36%, COc1cccc(NC(=O)Cc2ccc(C)cc2)c1 4.68%, CC(=O)COc1ccc2c(-c3ccccc3)cc(=O)oc2c1 -10.7%, CC1CCc2sc(C(=O)N/N=C/C3CCCCC3)cc2C1 (centres undefined) -7.82%, Clc1ccccc1SCc1nc2ccccc2[nH]1 7.26%, Cc1ccc(NC(=O)NC(=O)N(C2CCCCC2)S(=O)(=O)c2ccccc2)cc1 1.91%, COc1ccc(NC(=S)NCC2CCN(c3ccc(OC)cc3)C2)cc1 (centres undefined) -2.41%, CCCC/C(C)=N/NC(=O)NC1CCCCC1 1.57%, O=C(Nn1c(SCc2ccc([N+](=O)[O-])cc2)nc2ccccc2c1=O)c1ccc(F)cc1 -6.11%, O=C(CNC(=O)c1ccc(-c2ccccc2)cc1)OCc1ccc(Cl)cc1 9.65%, CCCCN(C)CCC(=O)Nc1ccc(Cl)cc1 9.01%, C=CCNC(=O)COC(=O)c1ccccc1C(=O)N(C)C1CCCCC1 -14.8%, c1ccc(-c2cc3c(NCC4COc5ccccc5O4)ncnc3s2)cc1 (centres undefined) -0.87%, O=C(CSC(=S)N1CCOCC1)c1ccccc1 5.48%, CC(NC(=S)Nc1ccc(S(N)(=O)=O)cc1)c1ccc2c(c1)OCO2 (centres undefined) 4.43%, CSc1ccccc1-c1nnc(-c2ccc(Cl)cc2)o1 14.1%, COc1ccc(NC(=O)COC(=O)c2ccc(NS(=O)(=O)/C=C/c3ccccc3)cc2)cc1 9.83%, O=[N+]([O-])c1ccccc1SNc1ccccn1 0.95%, COc1ccccc1OCCC(=O)OCC(=O)NCc1ccccc1 -7.36%, COC(=O)Cc1ccc(N(Cc2ccccc2F)S(=O)(=O)c2ccc(Br)cc2)cc1 -3.96%, CC(C)(C)c1ccc(C(=O)CSc2ncn[nH]2)cc1 4.68%, CC(C)(C)NC(=O)COC(=O)c1cc(Br)ccc1Cl -2.97%, COC(=O)COc1ccc2oc(=O)cc(C)c2c1 4.15%, CC(=O)Nc1cc(C(=O)O)ccc1S(=O)(=O)c1ccc(Cl)cc1 4.42%, Cc1ccc(-n2nc(C)c(/C=N/NC(=O)c3cccs3)c2Cl)cc1 -3.43%, Cc1ccc(NC(=S)NC(=O)/C=C/c2ccc(Cl)cc2)cc1 -8.1%, COc1ccccc1C(=O)N1CC2(C)CC1CC(C)(C)C2 (centres undefined) 1.39%, CCOC(=O)C1=C(C)NC(=S)NC1c1cccs1 (centres undefined) -4.54%, CCCc1nc2c([nH]1)C(c1cccnc1)C(C#N)=C(N)O2 (centres undefined) 1.63%, COc1cc(OC)cc(-c2nc3ccccc3c(=O)n2NC(=O)c2cccnc2Cl)c1 1.33%, COc1ccc(NS(=O)(=O)c2ccc(NC(=O)c3ccc(N(C)S(C)(=O)=O)cc3)cc2)cc1 3.65%, O=C(Cc1cccs1)Nc1cccc(-c2nc3ccccc3[nH]2)c1 12.3%, CC(C)(C)N(Cc1ccccc1)C(=O)COC(=O)CCc1c[nH]c2ccccc12 1.11%, Cc1ccc(CC2S/C(=C(/C#N)C(=O)N3CCOCC3)N(c3ccccc3)C2=O)cc1 (centres undefined) -9.98%, S=c1[nH]nc(-c2cccnc2)n1/N=C/C(Cl)=C\c1ccccc1 18%, CCn1c(=O)cc(SCC(=O)NCCC2=CCCCC2)c2ccccc21 -16%, C=C1c2cc(CC)ccc2NC(=O)N1c1ccc(C)cc1 5.36%, O=[N+]([O-])c1ccc(N2CCN(S(=O)(=O)c3ccccc3)CC2)cc1N1CCc2ccccc2C1 1.38%, CC(=O)NC1C(Oc2ccc(C)cc2)OC2COC(c3ccco3)OC2C1O (centres undefined) 11.3%, COc1ccc(/C=C2/C(=O)OCc3cc(OC)c(OC)cc32)c(OC)c1 2.64%, COCC(C)NC(=O)c1ccc(-n2nc(C(F)(F)F)cc2-c2cccs2)cc1 (centres undefined) -1.6%, O=C(N/N=C/c1ccccn1)C12CC3CC(CC(C3)C1)C2 -0.89%, O=C(Nc1ccc2c(c1)OCO2)c1ccc(N2C(=O)c3ccccc3C2=O)cc1 -3%, COc1cc(C(=O)NNC(=O)c2ccc(S(=O)(=O)N3CCCCC3)cc2)cc(OC)c1OC 9.59%
